Screening results from PubChem.
This is a sample that favours compounds with a hit; in the whole collection about 19% have one here.
SW480 rerep: inducers of DNA re-replication in SW480 colon cancer cells | SW480 DNA re-replication, Hoechst DNA content imaging, 48 h | 1.8% of 340,000 active | Potency, µM (top dose mostly 46.1 µM), for the others: top-dose re-replication activation, hits mostly activators; note: potency is the fitted concentration of half-maximal effect; % of control where 0% means no effect; nearly all actives have a fitted effect of over 55% in size
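Image-based read-out: total Hoechst fluorescence of nuclei (405 nm excitation, 500-530 nm emission), with hits raising the fraction of high-intensity nuclei. SW480 colon cells incubated 48 hr with compounds at 37 C.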
DT40 TDP1 no CPT: qHTS for Inhibitors of human tyrosyl-DNA phosphodiesterase 1 (TDP1): qHTS in cells in absence of CPT. Potency, µM (titrated, usually from 46.2 µM), inactives show at the top dose activity change, negative = growth inhibition, usual class: inhibitors. AID 686978, 2013. DT40 Tdp1-/- hTDP1 cells, no CPT, ATP luminescence, 48 h. 15% of 420,000 active; note: potency is the fitted concentration of half-maximal effect; % is set by controls: 0 for no effect and ±100 for the full control effect; nearly all actives have a fitted effect of over 55% in size
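Readout: luminescence from CellTiter-Glo after 30 min in the dark at RT. Cells: DT40 Tdp1-/- with stable hTDP1, 400/well. Exposure: compounds alone, ≥48 hr, 37 °C.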
Chronic BCR inh: blocks chronic active B-cell receptor signaling; 0.05% of 340,000 active; Potency, µM (top dose mostly 46.1 µM), for the others: top-dose activity change, negative = inhibition, most hits filed as inhibitors; ABC-DLBCL IkBa-CBG/CBR reporter, luminescence ratio, 4 h; active = well fitted inhibition curve with a large enough effect in the signal ratio, with a control signal flat, not every such curve was filed as active; inconclusive = small, poorly fitted or top-dose-only effect, or effect the other way, or a change in a side signal; the % refers to the signal ratio;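 note: potency is the fitted concentration of half-maximal effect; plate controls were basal doxycycline-induced cells for no effect and cells given 10 µM MG132 for full effect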
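TMD8 human ABC-DLBCL cells with doxycycline-inducible IκBα–green luciferase fusion and unfused red luciferase, in 0.5% FBS medium; compounds up to 46 uM, 4 h at 37C. Green/red luminescence ratio, filter-overlap corrected, fitted to concentration-response curves.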
TDP1 cell CPT: DT40-hTDP1 cell growth loss with CPT; chicken DT40 Tdp1-/-;hTDP1 cells + 20 nM CPT, ATP luminescence, 48 h; Potency, µM (doses to about 46.2 µM), for inactives: at the highest dose activity change, negative = growth inhibition, most hits filed as inhibitors; 12% of 420,000 active; note: potency is the fitted concentration of half-maximal effect; % is set by controls: 0 for no effect and ±100 for the full control effect; nearly all actives have a fitted effect of over 55% in size
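Chicken DT40 Tdp1-/- cells complemented with human TDP1, 400 cells/well, exposed to compounds plus 20 nM camptothecin for at least 48 h at 37 C; viability read as ATP content by CellTiter-Glo luminescence.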
MCF10A rereplic: DNA re-replication induction in MCF 10a cells; MCF 10A DNA re-replication, Hoechst nuclear intensity, 48 h; Potency, µM (titrated, usually from 46.1 µM), for inactives: at the top dose activity, positive = re-replication, usual class: activators; 2.9% of 350,000 active; note: potency is the fitted concentration of half-maximal effect; % of control where 0% means no effect; nearly all actives have a fitted effect of over 50% in size
IL1B secr inh: blocks inflammasome-driven IL-1 beta release | THP-1 LPS/ATP IL-1B secretion, AlphaLISA, 16 h; hits give low values | activity change, % at 57.5 µM | 4.7% of 360,000 active | AID 743279; in the data active = activity change below about -50%; inconclusive = mostly about -30% to -49%; note: % is set by controls: 0 for no effect and ±100 for the full control effect
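Secreted IL-1B measured by AlphaLISA bead assay after 16 h compound exposure of THP-1 cells; compounds (final up to 57.5 uM) added 1 h before LPS (250 ng/mL) and ATP (1.25 mM) stimulation; lower signal means less secretion.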
Active calls of the source: *; i = inactive; ? = inconclusive; / = not tested or not shown; [ ] = another dose, or the depositor's remark. Unless noted, calls come from the whole dose curve; as a rule, active = well fitted curve in the direction sought with a large enough effect; inconclusive = small, poorly fitted or top-dose-only effect, or another doubt; inactive = no such curve, though single readings can be large; an effect the other way counts as inactive or inconclusive.

SMILES | SW480 rerep | DT40 TDP1 no CPT | Chronic BCR inh | TDP1 cell CPT | MCF10A rereplic | IL1B secr inh
CC(C)C(=O)Nc1ccc(NC(=O)c2cccc3c(Br)cccc23)cc1 | 9% | ? | 0% | 16µM* | 7% | -8
CC(=O)c1cc(F)c(N2CCN(C(=O)COc3ccccc3F)CC2)cc1C | 15%[9.22 µM] | 16µM* | ? | 21µM* | ? | -9
Cc1ccc(C)c(C(=O)NC(C)c2ccc(-n3ccnc3)cc2)c1 (stereo not drawn) | 6% | -19% | 8% | 6% | 1% | -6
Cc1ccc2nc(-c3ccccn3)[nH]c2c1 | 0% | ? | ? | ? | -15% | -4
CCOC(=O)c1c(NC(=O)c2ccc(S(=O)(=O)N(CC(C)C)CC(C)C)cc2)sc2c1CCN(C(=O)OCC)C2 | / | 0.0073µM* | ? | -34% | / | /
Cc1ccccc1C1C(C#N)=C2N=C(N)c3c(sc4c3CCCCC4)N2C2=C1C(=O)CC(C)(C)C2 (stereo not drawn) | ? | ? | 5% | 18µM* | 24% | -4
COc1ccc(NC(=O)CN(C)C(=O)c2cc(-c3cccs3)nn2-c2ccccc2)cc1 | 11% | 15µM* | 0% | ? | ? | ?
CCc1noc(C)c1C(=O)Oc1ccc(N(C)S(=O)(=O)c2ccccc2)cc1 | 18% | 16µM* | 6% | 23µM* | 17% | ?
COc1ccc(Cn2c(=O)[nH]c3cc(C(=O)Nc4ccccc4C)ccc32)cc1 | 0% | -23% | 0% | -15% | 4% | -29
O=C(Nc1ccccc1N1CCOCC1)c1ccc(N2CCCC2=O)cc1 | -6% | 1% | 0% | 5% | -5% | -3
CCCCCCC(=O)Oc1cccc(C2=CC(=O)CC(C)(C)C2=O)c1 | / | -18% | / | ? | / | 5
CC(=O)c1cccc(NC(=O)Nc2ccc3c(c2)N(C)C(=O)CS3)c1 | -4% | 16µM* | ? | 16µM* | -4% | ?
Cc1ccc(NC(=O)CSc2nc(=O)n(Cc3cccnc3)c3c2CCC3)cc1F | / | ? | ? | -24% | / | /
O=C(c1ccoc1)N1CCOc2ccc(CN3CCC(Oc4cccnc4)CC3)cc2C1 | / | -29% | / | 3%[9.04 µM] | / | /
CCOc1ccc(-n2c(=O)c3c(C)c(C(=O)N(C)C)sc3n(CC(=O)Nc3c(C)cc(C)cc3C)c2=O)cc1 | / | -18% | 5% | -29% | / | /
CC(=O)Nc1ccc(C(=O)OCC(=O)NC(=O)NCc2ccccc2)cc1 | / | -23% | / | -3% | / | -3
O=C(c1ccncc1)c1ccc(NS(=O)(=O)c2ccc(Br)s2)cc1 | 0% | 18µM* | ? | 16µM* | -2% | 26
CCOC(=O)CC1(NC(=O)c2cc(COc3c(F)cccc3F)on2)CCCCC1 | -7% | 8.2µM* | 0% | 12µM* | -3% | -9
CN(CC(=O)Nc1ccc(F)cc1)C(=O)c1cc(-c2cccs2)nn1-c1ccccc1 | -9% | 13µM* | -1% | ? | ? | -1
O=C(Nc1ncccn1)c1ccc([N+](=O)[O-])cc1[N+](=O)[O-] | -15% | ? | / | ? | -1% | 0
CCNC(=O)c1ccc(C)c(-n2c(C)nc3cccnc32)c1 | / | -1% | / | 4% | / | /
COc1cccc(Oc2ncnc(N)c2[N+](=O)[O-])c1 | -25% | -11% | -7% | 3% | 10% | ?
C=C1CCc2c([nH]c3ccc(OCC(C)C)cc23)C1=O | ? | 0.92µM* | -27% | 0.82µM* | 4.6µM* | -99*
CS(=O)(=O)Nc1ccc(C(=O)CC(=O)Nc2ccc([N+](=O)[O-])cc2)cc1 | -8% | -18% | -1% | -1% | -12% | -10
Oc1ccc2ccccc2c1CNc1ccc(Br)cn1 | 0% | -19% | 7% | -28% | -9% | 36
SMILES | SW480 rerep | DT40 TDP1 no CPT | Chronic BCR inh | TDP1 cell CPT | MCF10A rereplic | IL1B secr inh
CCCCC[C@@H](C)N1C[C@@H](COCc2ccccc2)Oc2cc(N3CC[C@@H](N(C)C)C3)ccc2S1(=O)=O | / | 23µM* | / | 21µM* | / | -89*
COc1ccc(CNC(=O)CN(Cc2ccc(C)cc2)C(=O)c2csnn2)cc1 | -13% | -11% | 1% | 0% | 0% | 7
Cc1ccccc1C(=O)Nc1scc(-c2ccc(Br)cc2)c1C(=O)O | -9% | -2% | / | 4% | 11% | -25
C(=NNc1ccc2ccccc2n1)c1ccccn1 | / | 1µM* | / | 1.6µM* | / | 53
O=C(Nc1ccccc1)N1CCC2(CC1)CCN(C(=O)c1ccco1)CC2 | / | ? | / | -22% | / | /
Cc1ncc(CO)c(/C=N/NC(=S)Nc2cccc(Cl)c2)c1O | 16% | 16µM* | 2% | ? | 16% | 35
O=C(Nc1cccc(-c2ccc(F)cc2)c1)C1CCCN(C(=O)c2cscn2)C1 (stereo not drawn) | 1% | ? | 4% | 13µM* | 10% | 18
CN(C)CCCNc1nc2cc(-c3ccc4c(ccn4C)c3)sc2c(=O)n1C | / | ? | / | 21µM* | / | -28
CCc1nnc(N2CCN(c3ncnc4c3oc3ccccc34)CC2)s1 | -5% | 18µM* | 3% | 18µM* | ? | ?
CN(CCc1ccc(Cl)c(Cl)c1)CC(O)COc1ccc(NS(C)(=O)=O)cc1 (stereo not drawn) | / | 23µM* | / | 18µM* | / | /
CC1CC(C)CN(c2nc3c(c(=O)n(C)c(=O)n3C)n2CCSc2nc3ccccc3o2)C1 (stereo not drawn) | -6% | 15µM* | / | 18µM* | -1% | 27
O=C(O)c1cc(-c2ccc3c(c2)OCO3)nc2ccc(Cl)cc12 | ? | -2% | ? | -3% | ? | i
O=C(/C=C/c1cccs1)NC(=S)Nc1ccccc1 | 3% | ? | -2% | ? | 0% | -62*
COc1ccc(-c2ccc(/C=C(\NC(=O)c3ccccc3)C(=O)N3CCOCC3)o2)cc1 | 1% | 21µM* | ? | 15µM* | ? | -57*
COc1cccc(-n2c(=O)c3c(C)c(C)sc3n(CC(=O)Nc3ccccc3OC)c2=O)c1 | / | 5% | / | -10% | / | /
C[C@@H](C(=O)Nc1ccc2ccccc2c1)[C@H]1C[C@]1(C)[C@H](NP(=O)(c1ccccc1)c1ccccc1)c1ccccc1 | 23µM* | / | 2% | / | 21% | /
CCn1c(SCC(=O)Nc2sccc2C(N)=O)nnc1C1CC1 | 0% | 0% | 4% | 1% | -4% | 0
Cc1csc(N/N=C/c2ccc([N+](=O)[O-])cc2)n1 | 1% | ? | ? | 0% | 1% | -10
CCN(c1ccccc1)c1nnc(NC(=O)Nc2ccccc2F)s1 | / | 2.6µM* | / | ? | / | /
Cc1ncc2c(c1CNC(=O)c1ccc3c(c1)OCO3)CCN(C(=O)c1cc3ccccc3n1C)C2 | / | -17% | / | -8%[9.04 µM] | / | /
